MITF TRPM1 HTS = MITF TRPM1 promoter activation in melanoma cells | SK-MEL-5 TRPM1-promoter luciferase, 24 h; % of positive control, neutral wells = 0 | activation, % at 12.5 µM | hit rate 0.75% among 300,000;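 active = mean activation of at least 80% with every replicate also reaching 80%; inconclusive = mean reaches 80% but some replicate falls short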
Wnt bcat act = Wnt/beta-catenin pathway activation | activation, % at 9.35 µM | AID 743398 | Wnt/beta-catenin reporter cell assay, activator, plate reader | hit rate 1.2% among 300,000; in the data active = activation above about 30%, passing the limit was not always enough; inconclusive = no clear call, values can overlap the other calls
APOBEC3G inh = blocks human APOBEC3G single-stranded DNA deamination; Q9HC16; recombinant A3G, ssDNA deamination FAM/TAMRA fluorescence; inhibition, % at 20 µM; hit rate 0.28% among 330,000;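 active = inhibition of at least 40% at 20 µM, with no more than 30% in the related APOBEC3A deaminase screen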
Target sequence (Q9HC16 whole entry, looked up): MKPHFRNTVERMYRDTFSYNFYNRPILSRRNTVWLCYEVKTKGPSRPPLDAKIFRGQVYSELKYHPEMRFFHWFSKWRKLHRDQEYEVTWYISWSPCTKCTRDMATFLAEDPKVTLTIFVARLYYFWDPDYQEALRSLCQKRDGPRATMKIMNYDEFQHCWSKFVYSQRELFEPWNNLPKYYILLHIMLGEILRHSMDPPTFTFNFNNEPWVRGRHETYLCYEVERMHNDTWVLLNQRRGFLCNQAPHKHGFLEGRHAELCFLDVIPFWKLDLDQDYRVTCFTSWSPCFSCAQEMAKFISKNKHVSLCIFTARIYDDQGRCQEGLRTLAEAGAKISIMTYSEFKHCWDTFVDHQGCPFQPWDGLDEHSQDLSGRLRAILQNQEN
PHOSPHO1 inh = PHOSPHO1 (human) inhibition | recombinant PHOSPHO1, absorbance phosphatase assay | inhibition, % at 13.3 µM | Q8TCT1 | hit rate 1.1% among 290,000; in the data active = inhibition above about 60%
esBAF inh = inhibitors of esBAF chromatin remodeling in mouse ES cells; reporter increase, % at 12.5 µM; AID 602393; Bmi1-luciferase knock-in reporter, 24 h; 100% = twice the neutral-well signal; hit rate 2% among 350,000; in the data active = activation above about 40%; inconclusive = no clear call, values can overlap the other calls;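 also: a rise in the Bmi1 reporter signal indicates esBAF inhibition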
A3A deaminase = human APOBEC3A DNA deaminase inhibition | inhibition, % at 20 µM | recombinant A3A, FAM/TAMRA ssDNA deamination fluorescence | hit rate 0.41% among 330,000;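 active = at least 40% inhibition at 20 µM here, with at most 30% in a related deaminase screen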
Target sequence (P31941 whole entry, looked up): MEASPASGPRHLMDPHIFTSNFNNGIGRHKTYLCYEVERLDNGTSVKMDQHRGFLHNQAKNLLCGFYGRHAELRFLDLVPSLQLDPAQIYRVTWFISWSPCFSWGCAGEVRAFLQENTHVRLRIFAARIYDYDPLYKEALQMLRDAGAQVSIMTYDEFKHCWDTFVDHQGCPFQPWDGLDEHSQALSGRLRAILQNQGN
Numbers stand for hits; 0 = inactive; ? = inconclusive; - = not tested or not shown. A selection: hits, their analogues and other compounds. The true share with any hit is near 3.6%.

SMILES	MITF TRPM1 HTS	Wnt bcat act	APOBEC3G inh	PHOSPHO1 inh	esBAF inh	A3A deaminase
O=C(Nc1ccccc1Cl)c1cccc(COc2cc(Cl)ccc2Cl)c1	0	38	0	0	-	0
CCOc1cc(/C=C2/NC(=O)NC2=O)cc(Br)c1OCc1ccc(C(=O)O)cc1	0	0	0	86	-	0
O=C1/C(=C\c2ccc(O)cc2)SC(=S)N1/N=C/c1ccc(O)cc1	0	51	0	0	-	0
Cc1cc(=O)oc2cc(NC(=O)CCOc3ccccc3)ccc12	0	0	0	0	0	0
Oc1ccc(C2C(c3ccccc3)=NN=C(c3ccccc3F)N2O)c(O)c1 (stereo not drawn)	0	-	0	0	-	0
Cc1ccc(S(=O)(=O)N(C)C[C@H]2OCCCC[C@H](C)Oc3ccc(NS(=O)(=O)c4ccc(Cl)cc4)cc3C(=O)N([C@H](C)CO)C[C@@H]2C)cc1	-	-	-	-	0	-
C[C@H]1CN([C@@H](C)CO)C(=O)Cc2cc(NC(=O)Cc3cn(C)c4ccccc34)ccc2O[C@H]1CN(C)C	-	-	-	-	0	-
O=C(NCCO)Nc1ccc(Cl)cc1	0	0	0	68.6	0	0
Cc1ccc(C(=O)Nc2nnc(Cc3ccccc3)s2)cc1	0	0	0	0	0	0
CN1C(=O)c2cc(NC(=O)Cc3cccs3)ccc2OC[C@@H]2O[C@H](CC(=O)N[C@@H]3CCN(Cc4ccccc4)C3)CC[C@@H]21	-	-	-	-	0	-
CCCNC(=O)Nc1nc2ccccc2s1	126	?	0	0	-	0
O=C(C[C@H]1CC[C@H](NC(=O)CCN2CCCCC2)[C@@H](CO)O1)Nc1nccs1	-	-	-	-	0	-
COc1ccc(C2Nc3ccccc3C(=O)N2c2ccc(C)cc2)cc1COc1ccccn1 (stereo not drawn)	0	-	0	0	-	0
C(=C\c1ccccc1)/CSc1ccccn1	108.5	54.4	0	0	-	0
Cc1ccc(OCC(=O)Nc2ccc(O)c(-c3nc4ccccc4o3)c2)cc1	0	0	0	0	54	0
CO[C@H]1CN(C)C(=O)c2ccc(NS(=O)(=O)CC(F)(F)F)cc2OC[C@H](C)N(C(=O)c2ccc3c(c2)OCO3)C[C@H]1C	-	-	-	-	0	-
COCCN1CCN(c2c(C)c(C)nc3cc(-c4cccc(OC)c4)nn23)CC1	0	0	0	-	52	0
O=S(=O)(c1cccc(-c2n[nH]c(=S)n2-c2ccccc2Cl)c1)N1CCOCC1	0	0	0	-	0	0
Clc1ccc(/C=N/N2CCCCC2)cc1	94	33	0	65	-	0
CC(C)c1[nH]nc2c1C(C1C=CCCC1)C(C#N)=C(N)O2 (stereo not drawn)	0	46	0	0	-	0
CC(O)(c1cccc(F)c1)c1nc(-c2cccc(C(=O)O)c2)cs1 (stereo not drawn)	-	0	-	-	0	-
C[C@@H]1CN([C@H](C)CO)C(=O)c2cc(NC(=O)Nc3ccc(C(F)(F)F)cc3)ccc2O[C@@H](C)CCCCO[C@H]1CN(C)Cc1ccc(Cl)c(Cl)c1	-	-	-	-	0	-
COC(=O)C[C@H]1CC[C@@H]2[C@@H](COc3ccc(NS(=O)(=O)c4ccccc4F)cc3C(=O)N2C)O1	-	-	-	-	0	-
COc1ccc(-c2ccc(CCC(=O)O)n2NC(N)=O)cc1	0	0	0	0	0	0
O=C(Oc1ccc2ccc(O)cc2c1)c1ccccc1Cl	-	0	0	0	63.4	0
SMILES	MITF TRPM1 HTS	Wnt bcat act	APOBEC3G inh	PHOSPHO1 inh	esBAF inh	A3A deaminase
Cc1ccc(C(=O)NC(C)CCc2ccccc2)cc1S(=O)(=O)N1CCOCC1 (stereo not drawn)	0	0	0	-	0	0
Cc1ccc(SCC(=O)Nc2nccs2)cc1	0	0	0	0	24.0	0
CC1=NN(C(N)=S)C(=O)C1N=Nc1ccc([N+](=O)[O-])cc1 (stereo not drawn)	0	-	0	0	76.5	0
C[C@H](CO)N1C[C@H](C)[C@H](CN(C)Cc2ccc(Oc3ccccc3)cc2)Oc2ccc(NC(=O)Cc3cn(C)c4ccccc34)cc2C1=O	-	-	-	-	0	-
O=C(C[C@@H]1C[C@@H]2c3cc(NS(=O)(=O)c4ccc(F)cc4)ccc3O[C@@H]2[C@H](CO)O1)NCc1cccnc1	-	-	-	-	0	-
Cc1ccccc1-c1nc2cc(NC(=O)C3CC3)ccc2o1	0	0	0	0	63	0
C[C@H](NC(=O)N1CCn2c1nc1ccccc12)C(=O)NCCc1ccccc1	0	0	0	0	0	0
CN1CSC2=C(C#N)C(c3cccc(OCc4ccccc4)c3)CC(=O)N2C1 (stereo not drawn)	-	0	0	0	0	0
COc1cccc(N2CCN(C(=O)c3ccc4nc(N5CCC(C)CC5)sc4c3)CC2)c1	-	0	0	0	-	0
O=C(Nc1ccc2c(c1)[C@@H]1C[C@@H](CC(=O)N3CCc4ccccc4C3)O[C@@H](CO)[C@@H]1O2)Nc1ccccc1F	-	-	-	-	0	-
C[C@@H]1CN([C@@H](C)CO)C(=O)c2cc(NS(=O)(=O)c3ccccc3)ccc2O[C@H]1CN(C)C(=O)Nc1ccc(C(F)(F)F)cc1	-	-	-	-	0	-
CCOC(=O)c1ccc(Nc2ccc(C(C)=O)cc2)cc1	-	0	-	-	76	-
CN1CCN(C(=O)C[C@@H]2CC[C@H]3[C@@H](COC[C@H](O)CN3C(=O)C3CCOCC3)O2)CC1	-	-	-	-	0	-
Cc1cc(C(=O)CSc2nnnn2C)c(C)n1C1CC1	0	0	0	0	-	0
COc1ccc2oc(C(=O)OCC(=O)N3C(C)CCCC3C)c(C)c2c1 (stereo not drawn)	0	0	0	0	0	0
O=C(CSc1nc2ccc(NC(=O)c3ccccc3C(=O)O)cc2s1)Nc1ccc(F)c([N+](=O)[O-])c1	0	35	0	0	0	0
O=c1c2ccccc2nc(-c2ccco2)n1Cc1ccccc1	96	-	0	0	52	0
COc1c(C(=O)Nc2nccs2)ccc2ccccc12	0	37	0	0	42	0
CC1(C)Nc2ccccc2C(=O)N1c1ccc(Br)cc1	-	66	0	-	-	0
O=C(NCc1n[nH]c(=S)n1-c1ccc(Br)cc1)c1ccc(S(=O)(=O)N2CCOCC2)cc1	0	0	0	77	-	0
Cc1ccc(-c2cc(-c3ccccc3[N+](=O)[O-])[nH]n2)c(O)c1	0	0	0	0	70	0
CO[C@@H]1CC[C@@H]2CCOc3ccc(C#N)cc3C(=O)N(C)C[C@@H](OC)[C@H](C)C(=O)N(C)C[C@@H]1O2	-	-	-	-	0	-
Oc1ccc(C2C(c3ccccc3)=NN=C(c3ccc(Cl)cc3)N2O)c(O)c1 (stereo not drawn)	0	0	0	0	46.4	0
CO[C@@H]1CN(C)C(=O)c2cc(NC(=O)C3CCC3)ccc2OC[C@@H](C)N(Cc2ccc(F)cc2)C[C@H]1C	-	-	-	-	0	-
CCN(CC)C(=O)CSc1ncnc2sc(-c3ccccc3)cc12	-	-	0	0	63	0
SMILES	MITF TRPM1 HTS	Wnt bcat act	APOBEC3G inh	PHOSPHO1 inh	esBAF inh	A3A deaminase
COCCN(CC(=O)Nc1cccc(C)c1C)C(=O)c1ccc2ccccc2n1	0	0	0	-	47.2	0
O=C(Nc1ncc(Cc2cccc(Cl)c2)s1)c1cccs1	0	-	0	0	47	0
O=C(Cc1ccc(Br)cc1)N(Cc1ccccc1)c1ccccn1	0	0	0	62.9	0	0
Cc1ccc(-n2c(C)cc(C(=O)COC(=O)c3c(C)noc3C)c2C)cc1	0	51	0	0	0	0
COc1ccc2nc(SCC(=O)C(C)(C)C)[nH]c2c1	0	41.1	0	0	-	0
Cc1cccc(NC(=O)c2ccc(S(=O)(=O)NCc3ccco3)cc2)n1	0	0	0	-	56	0
O=C(/C=C/c1ccc2c(c1)OCCCO2)c1ccc2ccccc2c1O	0	0	0	0	45.0	0
Cc1ccc([N+](=O)[O-])cc1N/C=C/C(=O)c1ccco1	0	0	0	0	55	0
